From PubChem BioAssay AID1159580 (chemical genetic matrix, 2015)
Where “and” joins values, the source holds several entries; their conditions need not be identical. Equal values may be shown once. Among all 5,500 compounds or so, about 2,000 (36%) were called active. Not shown: some 18% with an inconclusive outcome. Cut-off read from the data, not from the text of the source: active = normalized growth mostly below about 0.91 (no sharp cut-off); inconclusive = no clear call, values can overlap the other calls; inactive = mostly above about 0.92. The list shows a part of the results.

Assay: chemical genetic growth profiling, strain panel (AID 1159580);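 note: tested at 20 µM; growth read once vehicle control cultures reached saturation at 30 °C; 1 = growth at the plate median or of vehicle wells; lower values mean less growth of the strain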
Details: S. cerevisiae deletion strains, growth OD

Measured: normalized growth

CN(C)CCCN1c2ccccc2CCc2ccccc21
inactive: locus YAL013W, strain DEP1, stronger effect = lower value 1.01 and 0.974 | locus YAL021C, strain ccr4, stronger effect = lower value 0.965 | locus YAL026C, strain drs2, stronger effect = lower value 1 | locus YAL030W, strain snc1, stronger effect = lower value 1 | locus YAL040C, strain CLN3, stronger effect = lower value 1.05 | locus YBL061C, strain skt5, stronger effect = lower value 1 | locus YBR009C, strain hhf1, stronger effect = lower value 0.995 | locus YBR021W, strain FUR4, stronger effect = lower value 0.997 | locus YBR023C, strain chs3, stronger effect = lower value 1 | locus YBR171W, strain sec66, stronger effect = lower value 1.01 | locus YBR229C, strain ROT2, stronger effect = lower value 1 | locus YBR231C, strain swc5, stronger effect = lower value 1 | locus YBR279W, strain paf1, stronger effect = lower value 1 | locus YCL011C, strain gbp2, stronger effect = lower value 1.01 | locus YCL016C, strain dcc1, stronger effect = lower value 0.994 | locus YCL029C, strain bik1, stronger effect = lower value 1 | locus YCL061C, strain MRC1 (second series), stronger effect = lower value 1 | locus YCL061C, strain MRC1, stronger effect = lower value 0.997 | locus YCL069W, strain vba3, stronger effect = lower value 1 | locus YCR088W, strain abp1, stronger effect = lower value 1.01 | locus YDL005C, strain med2, stronger effect = lower value 1.01 | locus YDL035C, strain GPR1, stronger effect = lower value 1.03 | locus YDL040C, strain nat1, stronger effect = lower value 1 | locus YDL074C, strain BRE1, stronger effect = lower value 1.02 | locus YDL101C, strain DUN1, stronger effect = lower value 1.03 | locus YDL134C, strain PPH21, stronger effect = lower value 1.03 | locus YDL185W, strain tfp1, stronger effect = lower value 0.993 | locus YDL192W, strain arf1, stronger effect = lower value 0.992 | locus YDR001C, strain nth1, stronger effect = lower value 1.01 | locus YDR069C, strain doa4, stronger effect = lower value 0.994 | locus YDR101C, strain arx1, stronger effect = lower value 0.998 | locus YDR137W, strain rgp1, stronger effect = lower value 1.1 | locus YDR150W, strain NUM1, stronger effect = lower value 1.01 | locus YDR159W, strain sac3, stronger effect = lower value 1 | locus YDR162C, strain NBP2, stronger effect = lower value 1.01 | locus YDR195W, strain ref2 1.02 | locus YDR297W, strain sur2, stronger effect = lower value 0.996 | locus YDR318W, strain mcm21, stronger effect = lower value 0.994 | locus YDR334W, strain swr1, stronger effect = lower value 1.01 | locus YDR335W, strain msn5, stronger effect = lower value 1.01 | locus YDR363W, strain ESC2, stronger effect = lower value 0.964 | locus YDR388W, stronger effect = lower value 0.995 | locus YDR392W, strain spt3, stronger effect = lower value 1.01 | locus YDR502C, strain sam2, stronger effect = lower value 0.993 | locus YEL003W, strain gim4, stronger effect = lower value 1 | locus YEL037C, strain rad23, stronger effect = lower value 1 | locus YEL061C, strain CIN8 (second series), stronger effect = lower value 1.03 | locus YEL061C, strain CIN8, stronger effect = lower value 1.01 | locus YER002W, strain NOP16, stronger effect = lower value 1.01 | locus YER015W, strain faa2, stronger effect = lower value 0.993 | locus YER016W, strain bim1, stronger effect = lower value 1.01 | locus YER110C, stronger effect = lower value 0.988 | locus YER111C, strain swi4, stronger effect = lower value 0.99 | locus YER155C, strain BEM2 (second series), stronger effect = lower value 0.975 | locus YER155C, strain BEM2, stronger effect = lower value 1 | locus YER167W, strain BCK2, stronger effect = lower value 1.01 | locus YFR010W, strain ubp6, stronger effect = lower value 1.01 | locus YGL078C, strain dbp3, stronger effect = lower value 0.972 | locus YGL086W, strain mad1, stronger effect = lower value 1.01 | locus YGL167C, strain pmr1, stronger effect = lower value 1.01 | locus YGL173C, strain kem1, stronger effect = lower value 0.991 | locus YGL227W, strain vid30, stronger effect = lower value 1 | locus YGL240W, strain doc1, stronger effect = lower value 1 | locus YGL248W, strain PDE1, stronger effect = lower value 1.01 | locus YGL253W, strain hxk2, stronger effect = lower value 1.02 | locus YGR078C, strain PAC10, stronger effect = lower value 1 and 0.981 | locus YGR135W, strain pre9, stronger effect = lower value 0.958 | locus YGR229C, strain SMI1, stronger effect = lower value 1 and 0.978 | locus YGR252W, strain gcn5, stronger effect = lower value 0.942 | locus YHR013C, strain ard1, stronger effect = lower value 0.947 | locus YHR027C, strain rpn1, stronger effect = lower value 1.01 | locus YHR030C, strain SLT2, stronger effect = lower value 1 and 0.993 | locus YHR079C, strain IRE1 (second series), stronger effect = lower value 0.989 | locus YHR079C, strain IRE1, stronger effect = lower value 1.01 | locus YHR094C, strain hxt1, stronger effect = lower value 0.978 | locus YHR129C, strain ARP1, stronger effect = lower value 1.01 | locus YHR142W, strain chs7, stronger effect = lower value 1.02 | locus YHR200W, strain rpn10, stronger effect = lower value 1 | locus YIL066C, strain RNR3, stronger effect = lower value 1.01 | locus YIL073C, strain SPO22, stronger effect = lower value 1 | locus YIL125W, strain kgd1, stronger effect = lower value 0.995 | locus YIR030C, strain dcg1, stronger effect = lower value 0.984 | locus YJL092W, strain hpr5, stronger effect = lower value 1.01 | locus YJL095W, strain BCK1 (second series), stronger effect = lower value 0.996 | locus YJL095W, strain BCK1, stronger effect = lower value 0.997 and 0.998 | locus YJL115W, strain asf1, stronger effect = lower value 1.01 | locus YJL129C, strain trk1, stronger effect = lower value 0.995 | locus YJL134W, strain LCB3, stronger effect = lower value 1.01 | locus YJL154C, strain vps35, stronger effect = lower value 1.02 | locus YJL164C, strain tpk1, stronger effect = lower value 1 | locus YJL166W, strain qcr8, stronger effect = lower value 1.02 | locus YJL168C, strain set2, stronger effect = lower value 0.984 | locus YJL187C, strain SWE1 (second series), stronger effect = lower value 1.01 | locus YJR043C, strain POL32, stronger effect = lower value 1.03 | locus YJR066W, strain TOR1, stronger effect = lower value 0.923
